Source: PubChem
HepG2 tox: counter-screen for TGF-b inhibitors: cytotoxicity in HepG2 cells; HepG2 CAGA-GFP viability, ATP luminescence, 18 h; Potency, µM (top dose mostly 46.1 µM), most hits filed as cytotoxic; hit rate 0.76% among 410,000
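HepG2 CAGA-GFP cells (1000/well, DMEM with 1% FBS) received compound, then TGF-beta at 500 pg/mL final, and were incubated 18 hours at 37 degrees C. Viability was read by CellTiter-Glo luminescence. Media-only wells were set as complete cell-killing and DMSO as no toxicity.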
IL1B secr inh: inhibitors of inflammasome signaling (IL-1 beta secretion); activity change, % at 57.5 µM; hit rate 4.7% among 360,000; THP-1 LPS/ATP IL-1B secretion, AlphaLISA, 16 h; stronger effect = lower value; in the data active means activity change below about -50%; inconclusive means mostly about -30% to -49%
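THP-1 cells pretreated 1 hr with compounds (up to 57.5 uM final), then stimulated with LPS (250 ng/mL final) plus ATP (1.25 mM final); secreted IL-1B measured by AlphaLISA after 16 hr, decreased signal indicating inhibition.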
TDP1 inh: inhibitors of human tyrosyl-DNA phosphodiesterase TDP1; Q9NUW8; recombinant TDP1, AlphaScreen DNA substrate cleavage; Potency, µM (titrated, usually from 130 µM), usual class: inhibitors; hit rate 0.28% among 350,000; AID 485290; further: nearly all actives have a fitted effect of over 40% in size
Target sequence (Q9NUW8 whole entry, looked up): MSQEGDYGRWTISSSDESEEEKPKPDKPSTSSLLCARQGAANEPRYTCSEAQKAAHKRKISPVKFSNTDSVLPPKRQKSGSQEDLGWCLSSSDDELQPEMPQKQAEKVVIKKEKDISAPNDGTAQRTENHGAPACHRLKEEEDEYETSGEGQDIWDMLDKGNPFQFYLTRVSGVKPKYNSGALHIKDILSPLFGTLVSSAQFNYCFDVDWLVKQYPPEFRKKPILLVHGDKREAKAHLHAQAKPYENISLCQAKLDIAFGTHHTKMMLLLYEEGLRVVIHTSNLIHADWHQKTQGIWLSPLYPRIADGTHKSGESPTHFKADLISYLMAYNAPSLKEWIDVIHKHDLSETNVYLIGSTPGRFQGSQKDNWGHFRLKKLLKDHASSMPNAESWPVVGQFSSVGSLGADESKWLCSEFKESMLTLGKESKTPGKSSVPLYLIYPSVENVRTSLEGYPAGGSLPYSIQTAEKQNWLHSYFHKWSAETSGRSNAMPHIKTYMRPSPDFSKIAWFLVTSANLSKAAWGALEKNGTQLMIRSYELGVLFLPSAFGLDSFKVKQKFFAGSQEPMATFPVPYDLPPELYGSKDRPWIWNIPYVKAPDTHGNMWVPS
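E. coli-derived human Tdp1, 1 nM final. Cpd preinc 15 min RT; substrate 15 nM final, 5 min RT; AS bead mix 10 ug/ml final, 10 min RT. Signal loss = tyrosine-FITC cleavage. No-enzyme wells = max signal.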
TDP1 cell CPT: growth inhibition of DT40 Tdp1-/-;hTDP1 cells with camptothecin (screen for TDP1 inhibitors) | hit rate 12% among 420,000 | Potency, µM (series often up to 46.2 µM), hits mostly inhibitors | chicken DT40 Tdp1-/-;hTDP1 cells + 20 nM CPT, ATP luminescence, 48 h | AID 686979; further: nearly all actives have a fitted effect of over 55% in size
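Chicken DT40 Tdp1-/- cells complemented with human TDP1, 400 cells/well, exposed to compounds plus 20 nM camptothecin for at least 48 h at 37 C; viability read as ATP content by CellTiter-Glo luminescence.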
TGFb SMAD3 inh: TGF-b pathway inhibition. HepG2 CAGA-GFP TGF-b/SMAD3 reporter, GFP fluorescence, 18 h; TGF-beta stimulated, 500 pg/mL final. Potency, µM (titrated, usually from 46.1 µM), actives largely listed as inhibitors. hit rate 1.2% among 410,000. AID 588855; further: nearly all actives have a fitted effect of over 65% in size
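HEPG2 CAGA-GFP cells (1000/well, DMEM with 1% FBS) were pre-incubated 2 h at 37 degrees C, given compound by pin tool, then stimulated with TGF-beta at 500 pg/mL final for 18 h before per-cell GFP fluorescence imaging.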
TDP1 cell noCPT: qHTS for Inhibitors of human tyrosyl-DNA phosphodiesterase 1 (TDP1): qHTS in cells in absence of CPT | DT40 Tdp1-/- hTDP1 cells, no CPT, ATP luminescence, 48 h | hit rate 15% among 420,000 | Potency, µM (doses to about 46.2 µM), usual class: inhibitors; further: nearly all actives have a fitted effect of over 55% in size
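Luminescent ATP content (CellTiter-Glo) served as the growth readout. Knockout chicken DT40 cells expressing human TDP1 were exposed to compounds without camptothecin for a minimum 48 hr at 37 °C.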
A number is an active result; i = inactive; ? = inconclusive; nt = no result given; [ ] = another dose, or the depositor's remark. This is a sample that favours compounds with a hit; in the whole collection about 18% have one here. Unless noted, the call rests on the fitted dose curve; in most records, active means well fitted curve in the direction sought with a large enough effect; inconclusive means small, poorly fitted or top-dose-only effect, or another doubt; inactive means no such curve, though single readings can be large; an effect the other way counts as inactive or inconclusive.

SMILES	HepG2 tox	IL1B secr inh	TDP1 inh	TDP1 cell CPT	TGFb SMAD3 inh	TDP1 cell noCPT
O=C(NCC(=O)N1CCN(C(=O)c2ccco2)CC1)c1ccc(Br)cc1	i	i	i	i	i	i
O=C1CCc2cc(S(=O)(=O)Nc3ccc(F)cc3)cc3c2N1CC3	i	i	i[0.505 µM]	i	i	i
CC(C)c1ccc(NC(=O)COc2ccc(C3SCCS3)cc2)cc1	i	i	i	?	i	23µM
COc1cc(CN2CCC3(CCC(CNC(=O)c4ccco4)O3)CC2)ccc1O (configuration not stated)	nt	nt	nt	i	nt	i
O=C(N/N=C/c1ccc([N+](=O)[O-])cc1)c1cccc(N2CCCC2=O)c1	i	i	i	i	i	i
CCOc1ccc(-c2noc(CSc3nnc(-c4ccccc4)n3-c3ccccc3)n2)cc1	i	nt	i	21µM	i	12µM
Cc1ccc(C2NC(c3ccc4c(c3)OCO4)=CC(c3cc(Br)ccc3O)N2)cc1 (configuration not stated)	i	nt	i	7.9µM	?	4.5µM
COc1ccc(CCNC(=O)c2nc(SCc3ccc(C)cc3)ncc2Cl)cc1OC	i	nt	i	12µM	?	10µM
COc1ccc(/C=N\NC(=O)c2ccc([N+](=O)[O-])c(C)c2)cc1COc1ccccc1C(N)=O	i	i	i	i	i	i
Cc1ccc(-c2nnc3ccc(SCC(=O)OCc4ccccc4)nn23)cc1	i	nt	i	i	i	?
CCN(C[C@H]1N[C@@](Cc2ccccc2)(C(=O)OC)[C@H]2C(=O)N(Cc3ccccc3)C(=O)[C@@H]12)C(=O)c1ccc(F)cc1	i	i	i	16.4µM	?	?
Cc1[nH]nc2nc(SCC(=O)NCCC3=CCCCC3)n(-c3ccc(Br)cc3)c(=N)c12	i	i	i	12µM	16µM	8.2µM
Cc1cccc(C)c1-c1ccc(CN2C(CC(C)C)C(=O)N(Cc3cn(CC4CCCCC4)nn3)CCS2(=O)=O)cc1 (configuration not stated)	11µM	i	nt	?	?	23µM
Cc1cc2ccccn2c1C(=O)c1ccc(NN)c([N+](=O)[O-])c1	i	?	i	16µM	?	?
CCOC(=O)c1cccc(NC(=O)C2Cc3ccccc3N2C(=O)c2ccccc2)c1 (configuration not stated)	i	nt	i	i	i	i
Cc1cc(C)c(S(=O)(=O)NCc2ccc3c(c2)cc(C)n3C)c(C)c1	i	i	i	?	i	23.1µM
CCCC(C)(C)C(=O)N1CCC1(C)C(=O)NS(=O)(=O)c1cccc(Cl)c1 (configuration not stated)	i	i	nt	i	i	i
CC(Sc1nnc(Cc2cccs2)n1C1CCCCC1)C(=O)NCc1ccco1 (configuration not stated)	i	i	i	15µM	i	15µM
COCCN(Cc1cc2cccc(C)c2[nH]c1=O)C(=O)c1ccccc1	i	i	i	i	i	i
Cc1c(C(=O)c2no[n+]([O-])c2C(=O)c2cnn(C)c2C)cnn1C	11µM	i	i	2.6µM	7.9µM	3.7µM
Fc1ccc(N=C2NN=C(c3cc(F)ccc3F)CS2)cc1	i	-96	i	?	?	15µM
COc1cc2nc(N3CCCCC3)nc(NC3CCN(Cc4ccccc4)CC3)c2cc1OC	nt	nt	nt	5µM	nt	3.2µM
O=c1oc2ccccc2c(Nc2ccc(Cl)cc2)c1[N+](=O)[O-]	i	i	i	?	?	13µM
Cc1ccccc1N=Cc1c(O)n(-c2nccs2)c(=O)c2ccccc12	i	-55	i	?	i	?
c1ccc2[nH]c(CN3CCN(c4ncnc5c4oc4ccccc45)CC3)nc2c1	i	?	i	23µM	?	23µM
SMILES	HepG2 tox	IL1B secr inh	TDP1 inh	TDP1 cell CPT	TGFb SMAD3 inh	TDP1 cell noCPT
COc1ccc(CCNC(=O)c2ccc3c(c2)N(Cc2ccc(F)cc2)CCS3)cc1OC	i	i	i	?	?	14.6µM
Cc1ccc(NC(=O)c2sc3ccccc3c2Cl)nc1	i	i	i	i	i	i
Cc1nnc(NC(=O)CSc2nc3ccccc3o2)s1	i	i	i	i	i	?
COc1ccc(OC(=O)COc2ccc(C)cc2)cc1	i	i	i	i	i	i
COc1cc(=O)[nH]c(SC(C)C(=O)Nc2cc(C)on2)n1 (configuration not stated)	i	i	nt	i	i	i
Cc1cccc(N(CC(=O)Nc2ccc(Br)cc2)S(C)(=O)=O)c1C	i	nt	i	?	?	20.6µM
O=C(O)C1NCCN(C(=O)c2ccc3c(ccc4ccccc43)c2)C1C(=O)O (configuration not stated)	nt	nt	i	nt	nt	nt
CCCc1cnc2c(c1SCc1cccc(F)c1)c(=O)n(C)c(=O)n2C	i	nt	i	?	i	?
CCOC(=O)c1c(-c2ccccc2)oc2ccc(NS(=O)(=O)c3ccc(C(C)C)cc3)cc12	i	nt	nt	?	?	?
COc1ccc(OC)c(/C=C2\Oc3cc(OCC(=O)N4CCC(C(=O)O)CC4)ccc3C2=O)c1	i	i	nt	i	i	i
Cc1cc(C)c(/C=C/c2onc(C)c2S(=O)(=O)N2CCC(C(=O)Nc3ccc(Cl)c(C(F)(F)F)c3)CC2)c(C)c1	i	nt	i	4.1µM	i	5.8µM
CC[C@@]1(c2ccccc2OC)C(=O)N(C(=O)OC)N1C(=O)OC	i	-87.3	nt	?	?	?
Cc1cccc(-n2c(C)cc(C)c(C#N)c2=O)c1	i	i	i	i	i	i
Cc1ccc(Nc2cc(C)nc3ccc(C)cc23)cc1	i	nt	nt	?	?	?
Cc1ccnc(NC(=O)c2cc([N+](=O)[O-])cc([N+](=O)[O-])c2)c1	i	i	i	i	i	i
O=C(/C=C/c1ccc(S(=O)(=O)N2CCOCC2)cc1)NC(=S)NCCCn1ccnc1	i	-74.6	i	?	?	?
CN(C)C(=O)COc1ccc2ccc(=O)oc2c1	i	i	i	i	i	i
Cc1ccc(CS(=O)Cc2ccc(C(=O)NC3CCCCCC3)o2)cc1 (configuration not stated)	i	i	i	i	i	i
COc1cccc(CC2(CO)CCCN(Cc3c(C)cc(C)cc3-n3cccn3)C2)c1 (configuration not stated)	i	i	nt	20.6µM	?	14.6µM
CC1(C)O[C@@H]2[C@@H](CO[C@@]3(COS(N)(=O)=O)OC(C)(C)O[C@@H]23)O1	nt	nt	i	i	nt	i
CC(C)c1nc(N2CCN(C(=O)c3ccco3)CC2)c(C#N)c2c1COC(C)(C)C2	i	?	nt	15µM	i	21µM
COc1cc(=O)n2c(c1C(=O)N(C)Cc1nonc1C)CCN(C(=O)c1ccc(C)c(C)c1)CC2	nt	nt	nt	i[9.04 µM]	nt	i
CC(=O)Nc1ccc(S(=O)(=O)N2CCN(c3nc(C)cc(C)n3)CC2)cc1	i	i	i	i	i	i
